The values that follow come from the supplement of paper PMC6555819.

This test has as its system VDR:RXRa (NR concentration 270 nM, RXRa partner concentration 90 nM). In words: PBM binding z-score (relative to random genomic background probes); higher = stronger binding; sequences stand for … in GC…GCGATTGACAGCGTAGAATGAAGG
As to the method:
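Protein-binding microarray (Agilent 4x180K custom design, double-stranded 60-nt probes: 5' GC cap, 34-nt variable region, 24-nt constant primer region; full probe sequence given). Purified or IVT nuclear receptor:RXRα heterodimers (3:1 NR:RXRα, mostly 270:90 nM) or homodimers were incubated for 1 h in PBS with 2% milk and no ligand, then detected with Alexa488 antibodies. Fluorescence from o1-orientation probes (~5 replicates averaged) was converted to z-scores against 500 random hg19 background probes. Variable regions are seed direct-repeat (DR0–DR5) sites, all their single-nucleotide variants and half-site ablations.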
For TCTATTAGTTGATTAGGCCAACCGAAACAGCGGA, the PBM binding z-score worked out at 0.618.

The sequence TAGCCTAGGTCATGTGCCAGTATACCACGCGAAC yielded a PBM binding z-score of 2.35.

TCGAGTAGGTTAGGGGCATTCAAAATGGCGTCGA yielded a PBM binding z-score of 0.856.

As to ACTCGTAGGACAAAGGTCAGAGCTACGCCAGTGA, the PBM binding z-score worked out at 2.89.

Sequence CCTACTGGGCCAAAAAGGTCATTGTTGCCGATAA gave a PBM binding z-score of 4.46.

CCGAGTGGGGCAGAAAGGTTACCATACCATCCGG displayed a PBM binding z-score of 0.759.

ATTCCAAGGTGATCGTGAGGTCGTTGATACTAAC yielded a PBM binding z-score of 3.31.

TCTGCTAGGTCAGTTGGTCAGGTAACGAGCTGCC gave a PBM binding z-score of -0.0561.

ACTAGCAGGCCAAGGCTCACTCAAGATTAGTCCG: the PBM binding z-score is -0.781.

GATACAGGGTCAACGCCAGAGTACGCGTATTGAT showed a PBM binding z-score of 4.77.

CGAACGAGGGCATGAGTTGATCGCAAATGCCGAT: the PBM binding z-score amounted to 1.34.

Sequence CAAACTTGGTCACCGGAAGGTCAAAGTCCGCATG returned a PBM binding z-score of 3.88.

For TTGCCAAGGTGAAGGTCGTTGATCCCTCTGTAGA, the PBM binding z-score turned out to be 1.08.

Consider TCATGTAGGTAAAGGTGAAAGTCGAACGATATGA, for which the PBM binding z-score stood at 1.11.

On to TGTCAAAGTTCAAAAGTAACGTAAGTATCCACAC, for which the PBM binding z-score amounted to 3.97.

In turn, GCTGCTAGGTCAACTGATGGTCAGCTGAAGCTCG displayed a PBM binding z-score of 1.61.

CCGACGGGGGCATAAGGTTACCATAAGCCAGCCC came in with a PBM binding z-score of 3.5.

The sequence AATACAGGGTCACAAGGCCAGAGTAGGTACGAAT displayed a PBM binding z-score of 4.82.

CGAACTAGGTCAAGGTCAGTGAATCTCCGCACGC returned a PBM binding z-score of 3.19.

GCTTACGGGTCAAAGATTATAGCATGAATAGAAT: the PBM binding z-score is 3.28.

For the sequence TAGCCTAGGTCATTGGGCCAGTATCGTACGCATC, the PBM binding z-score stood at 2.37.

CTCGAAAAGTCGTGCTCAGGTGAGTATACCAAAC came in with a PBM binding z-score of -0.141.

For CCGAGGAGGTTATGGGGCATTCAGGCAACGGTGA, the PBM binding z-score worked out at 0.925.

In turn, TAGCCTAGGTCATGCTGGCCAGTATAGTGTCGGC had a PBM binding z-score of 2.04.

ATCTCTAGGTAAAGTTCACTGAAAGATCGATAGA came in with a PBM binding z-score of 2.89.

For the sequence CCTAGTTGGTCAGGAGGTCACACGCCGGATATGA, the PBM binding z-score amounted to 3.93.

In turn, CCTGCTAGGTCATGGTCAGATAATCTACAGTATG yielded a PBM binding z-score of 1.62.

Take TATACAGGGTCATAGGCCAGAGTACGAATGTCGA: the PBM binding z-score is 4.62.

For the sequence CGTCCAAGGTCAAAGGACAGTGAAGAGATGACGG, the PBM binding z-score was determined as 3.76.

In the case of TAGCCTTGGTCATGGGCCAGTATACCACGCGAAC, the PBM binding z-score is -0.347.

Sequence AGTCAAAGTTCATCTAGGTAACCTAAGATATGCT registered a PBM binding z-score of 5.11.

Regarding CCTAGTTGGTCCGGAGGTCACACACCGGATATGA, the PBM binding z-score came out at 3.77.

In turn, GCTCGGAGGACAAGGTCAGAGATTTGTCCGTAGA gave a PBM binding z-score of 1.22.

The sequence TCTAGTTGGTCACGGAGGTCACACCCGACGGGTA showed a PBM binding z-score of 5.67.

GCGACAGGGGCATCAGCAGGTTACCATAACTTAA yielded a PBM binding z-score of 0.517.

As for GATACTGGGTCAGCTAGAGGCCAGAGTATGGAAA, the PBM binding z-score was 0.938.

With CCTCGGAGGACAGTAGGTCAGAGCTGTCCGCTTT, the PBM binding z-score is -0.11.

Take GCTAGTTGGTCAGTAAAAGCTCACACACCGGTCG: the PBM binding z-score is -0.481.

In turn, AGAATGAGGTTACCAAAGATCAGGAAAACGCTTG returned a PBM binding z-score of 1.35.

On to TAGCCTAGGTCAGATGGGGCCAGTATACGCTATA, for which the PBM binding z-score was found to be 2.69.
